Only a selection was taken, and hits are over-represented in it overall.
IL-1B inflam inh: inhibitors of inflammasome signaling (IL-1 beta secretion); AID 743279; THP-1 LPS/ATP IL-1B secretion, AlphaLISA, 16 h; stronger effect = lower value; hit rate 4.7% among 360,000; activity change, % at 57.5 µM; in the data active = activity change below about -50%; inconclusive = mostly about -30% to -49%
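THP-1 cells pretreated 1 hr with compounds (up to 57.5 uM final), then stimulated with LPS (250 ng/mL final) plus ATP (1.25 mM final); secreted IL-1B measured by AlphaLISA after 16 hr, decreased signal indicating inhibition.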
DT40 TDP1 CPT: DT40-hTDP1 cell growth loss with CPT | chicken DT40 Tdp1-/-;hTDP1 cells + 20 nM CPT, ATP luminescence, 48 h | Potency, µM (doses to about 46.2 µM), inactives show at the top dose activity change, negative = growth inhibition, hits mostly inhibitors | hit rate 12% among 420,000 | AID 686979; also: potency is read from the fitted curve at half-maximal effect; nearly all actives have a fitted effect of over 55% in size
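Cell growth measured by CellTiter-Glo luminescence after a minimum 48 h, 37 C compound exposure with 20 nM CPT in Tdp1-knockout DT40 cells stably expressing hTDP1, seeded 400/well; qHTS titration format.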
HT1080-NT tox: kills 2HG-producing HT-1080-NT fibrosarcoma cells | HT-1080-NT fibrosarcoma viability, CellTiter-Glo ATP luminescence, 48 h | Potency, µM (series often up to 46.1 µM), inactives show at the highest dose activity, negative = less viability, usual class: cytotoxic | hit rate 1.6% among 360,000 | AID 686970;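 also: NT is the 2HG producing partner of a matched IDH1 knockdown line; potency is read from the fitted curve at half-maximal effect; 0% = DMSO-treated cells and -100% = media-only wells without cells; nearly all actives have a fitted effect of over 55% in size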
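HT-1080-NT; 750 cells/well; 5% FBS RPMI; 48 h compound, 37 degrees C; CellTiter-Glo luminescence; curve fitting and curve-class assignment.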
ALOX12 inh: ALOX12 (human) lipoxygenase inhibition; purified 12hLO, xylenol orange hydroperoxide absorbance; Potency, µM (titrated, usually from 108 µM), for the others: top-dose activity change, negative = inhibition, hits mostly inhibitors; hit rate 1.1% among 580,000; also: potency is read from the fitted curve at half-maximal effect
Target sequence (P18054 whole entry, looked up): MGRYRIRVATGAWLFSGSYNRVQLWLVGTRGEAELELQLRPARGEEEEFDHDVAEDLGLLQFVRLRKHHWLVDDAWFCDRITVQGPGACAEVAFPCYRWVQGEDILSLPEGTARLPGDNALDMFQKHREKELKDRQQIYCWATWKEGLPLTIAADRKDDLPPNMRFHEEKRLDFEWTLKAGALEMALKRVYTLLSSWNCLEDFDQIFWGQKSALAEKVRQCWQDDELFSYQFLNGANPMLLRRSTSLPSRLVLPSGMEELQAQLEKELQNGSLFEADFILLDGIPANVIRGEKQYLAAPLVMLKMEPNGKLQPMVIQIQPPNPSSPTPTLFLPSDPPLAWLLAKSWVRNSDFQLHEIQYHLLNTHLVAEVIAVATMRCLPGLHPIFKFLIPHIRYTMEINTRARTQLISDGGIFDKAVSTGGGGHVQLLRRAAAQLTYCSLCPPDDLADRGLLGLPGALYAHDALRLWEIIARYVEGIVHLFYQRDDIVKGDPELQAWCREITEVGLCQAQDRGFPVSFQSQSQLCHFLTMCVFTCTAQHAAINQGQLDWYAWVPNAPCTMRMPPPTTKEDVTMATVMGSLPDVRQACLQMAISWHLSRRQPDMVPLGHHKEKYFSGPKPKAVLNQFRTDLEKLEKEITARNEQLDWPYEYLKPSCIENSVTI
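Purified human 12hLO (150 nM final) in 25 mM Hepes, 0.01% Triton X-100, pH 7.0 was preincubated 15 min at room temperature with compound. Then 40 uM arachidonic acid was added, 30 min. Hydroperoxide was read by Fe-XO absorbance ratio 573/405 nm.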
HT1080 IDH1KD tx: kills HT-1080 cells with IDH1 knockdown; HT-1080 IDH1 knockdown viability, ATP luminescence, 48 h; Potency, µM (doses to about 46.1 µM), inactives show at the highest dose activity, negative = toxicity, usual class: cytotoxic; AID 686971; hit rate 2% among 360,000;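 also: potency is read from the fitted curve at half-maximal effect; 0% = DMSO wells and -100% = cell-free medium wells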
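HT-1080-IDH1KD cells (IDH1 knocked down), 750/well in RPMI with 5% FBS, treated with compound 48 h at 37 degrees C. Viability by CellTiter-Glo luminescence, normalised to DMSO and no-cell wells; concentration-response curves classed.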
DT40 TDP1 no CPT: qHTS for Inhibitors of human tyrosyl-DNA phosphodiesterase 1 (TDP1): qHTS in cells in absence of CPT; hit rate 15% among 420,000; DT40 Tdp1-/- hTDP1 cells, no CPT, ATP luminescence, 48 h; Potency, µM (highest dose often 46.2 µM), without a hit: at the top dose activity change, negative = growth inhibition, hits mostly inhibitors; also: potency is read from the fitted curve at half-maximal effect; nearly all actives have a fitted effect of over 55% in size
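Cells were dispensed at 400 per well, compounds added by pin tool, plates incubated ≥48 hr at 37 °C, then CellTiter-Glo added for 30 min at room temperature before luminescence reading. Line: DT40 Tdp1-/- complemented with hTDP1; camptothecin omitted.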
The depositor's hits bear a star. Unless noted, calls follow the shape of the dose curve; as a rule, active = well fitted curve in the direction sought with a large enough effect; inconclusive = small, poorly fitted or top-dose-only effect, or another doubt; inactive = no such curve, though single readings can be large; an effect the other way counts as inactive or inconclusive. Unless noted, % is scaled to controls: 0 for no effect and ±100 for the full control effect.

Screening Cc1cc(C(=O)OCc2ccccc2C#N)c(C)o1 returned ALOX12 inh -25.6%.
`O=C(NCCNc1cnccn1)c1cnccn1` gave ALOX12 inh -3.6%.
`Cc1ccc(C(=O)O/N=C(\N)c2ccccn2)c(Cl)c1` gave IL-1B inflam inh -2.7, DT40 TDP1 CPT inconclusive, HT1080-NT tox 16.4µM*, ALOX12 inh 23.9%, HT1080 IDH1KD tx inconclusive and DT40 TDP1 no CPT inconclusive.
Screening COc1cccc(CN(C)c2nc(-c3cccs3)nc3ccccc23)c1 returned IL-1B inflam inh -18.0, DT40 TDP1 CPT 18.4µM*, HT1080-NT tox -29.4%, ALOX12 inh 7.7%, HT1080 IDH1KD tx inconclusive and DT40 TDP1 no CPT 20.6µM*.
`O=C1COc2ccc(C(=O)/C=C/c3ccccc3)cc2N1` gave IL-1B inflam inh -2.2, DT40 TDP1 CPT 5.17µM*, HT1080-NT tox -4.4%, ALOX12 inh 0.6%, HT1080 IDH1KD tx -2.9% and DT40 TDP1 no CPT 5.17µM*.
Screening COc1ccc(N(CC(=O)NCc2ccc(Cl)cc2)S(=O)(=O)c2c(C)n[nH]c2C)cc1 returned IL-1B inflam inh -9.3, DT40 TDP1 CPT 2.2%, HT1080-NT tox -0.1%, ALOX12 inh inconclusive, HT1080 IDH1KD tx -7.8% and DT40 TDP1 no CPT -15.8%.
`C=CCN(c1ccccc1OC)S(=O)(=O)c1cccc(C(=O)Nc2nnc(C3CC3)s2)c1` gave IL-1B inflam inh 2.4, DT40 TDP1 CPT 20.6%, HT1080-NT tox 0.0%, ALOX12 inh 11.7%, HT1080 IDH1KD tx -16.4% and DT40 TDP1 no CPT 1.0%.
Screening COc1ccc(C(=O)N[C@@H]2CCC[C@@H]2C(=O)NCC(C)C)cc1 returned ALOX12 inh 10.2%.
`C/C(=C\CNc1ncnc2c1ncn2[C@@H]1O[C@H](CO)[C@@H](O)[C@H]1O)CO` gave ALOX12 inh 19.3%.
For COc1cccc(Nc2ncnc3ccccc23)c1 the results were IL-1B inflam inh -2.6, DT40 TDP1 CPT inconclusive, HT1080-NT tox -5.7%, ALOX12 inh -7.5%, HT1080 IDH1KD tx 29.7% and DT40 TDP1 no CPT inconclusive.
For Cc1cc(C)c2c(c1)NC(C(=O)O)C1CC=CC21 (stereo not drawn) the results were IL-1B inflam inh -1.0, DT40 TDP1 CPT inconclusive, HT1080-NT tox 9.3%, ALOX12 inh 7.94µM*, HT1080 IDH1KD tx -3.5% and DT40 TDP1 no CPT -20.4%.
COc1ccc(CCNC(=O)Cc2ccccc2)cc1OC was read as IL-1B inflam inh -0.8, DT40 TDP1 CPT 0.9%, HT1080-NT tox -4.1%, ALOX12 inh inconclusive, HT1080 IDH1KD tx 7.2% and DT40 TDP1 no CPT 9.5%.
Cc1ccc(NC(=O)Nc2ccnc(-c3cccnc3)n2)cc1 was read as IL-1B inflam inh 35.6, DT40 TDP1 CPT 8.2µM*, HT1080-NT tox -4.0%, ALOX12 inh -27.4%, HT1080 IDH1KD tx -5.9% and DT40 TDP1 no CPT 8.2µM*.
`Cc1ccc2c(c1)C(c1ccccc1)N(C(=O)c1ccccc1[N+](=O)[O-])CC(=O)N2` (stereo not drawn) gave IL-1B inflam inh 20.4, DT40 TDP1 CPT 11.6µM*, HT1080-NT tox 2.1%, ALOX12 inh -4.0%, HT1080 IDH1KD tx -17.2% and DT40 TDP1 no CPT 9.2µM*.
Screening Cc1cccc(Oc2ccc3c(c2)Oc2ccccc2NC3=O)c1 returned DT40 TDP1 CPT 16.4µM*, ALOX12 inh inconclusive and DT40 TDP1 no CPT inconclusive.

From PubChem
